Over roughly 33,000 sequences, “E-score (-0.5 to 0.5)” has its median near -0.032; the highest 2% begin near 0.36. The sample holds the highest values, similar sequences and a random draw of the others, so the mix is not that of the screen.
Target: T1, Sko1 (UniProt Q02100)
T1 sequence: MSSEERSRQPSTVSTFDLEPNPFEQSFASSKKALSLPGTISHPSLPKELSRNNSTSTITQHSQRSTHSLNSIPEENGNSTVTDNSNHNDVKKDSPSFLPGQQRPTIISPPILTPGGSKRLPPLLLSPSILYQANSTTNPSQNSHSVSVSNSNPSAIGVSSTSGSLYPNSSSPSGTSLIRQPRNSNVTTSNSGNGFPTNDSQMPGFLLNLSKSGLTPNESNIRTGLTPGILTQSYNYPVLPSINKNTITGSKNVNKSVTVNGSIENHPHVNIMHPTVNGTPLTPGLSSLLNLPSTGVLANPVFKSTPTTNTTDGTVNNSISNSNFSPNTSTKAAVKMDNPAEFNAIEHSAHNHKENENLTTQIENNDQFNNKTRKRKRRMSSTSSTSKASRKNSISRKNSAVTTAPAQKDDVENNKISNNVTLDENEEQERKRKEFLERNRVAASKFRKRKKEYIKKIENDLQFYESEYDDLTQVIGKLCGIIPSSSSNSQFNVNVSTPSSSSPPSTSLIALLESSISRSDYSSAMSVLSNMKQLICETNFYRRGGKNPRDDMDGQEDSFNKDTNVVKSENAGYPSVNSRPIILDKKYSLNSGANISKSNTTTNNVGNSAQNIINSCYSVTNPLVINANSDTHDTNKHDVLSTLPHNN
Experiment: PBM E-score (8-mer binding enrichment) (E-score (-0.5 to 0.5)); higher = stronger / more preferred TF binding
Details: protein concentration: 200 nM; construct: GST-full length
Experimental: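 Universal 'all 10-mer' protein binding microarrays (Agilent AMADID 015681) probed with GST-tagged S. cerevisiae TFs (full-length or DBD) made by in vitro transcription/translation (PURExpress), about 100-200 nM. Bound TF was detected with fluorescent anti-GST. Each ungapped 8-mer (which stands for itself and its reverse complement) is scored by the PBM enrichment score (E-score), a modified Wilcoxon-Mann-Whitney statistic from -0.5 to +0.5, computed with the Universal PBM Analysis Suite. Scale: above 0.35 generally sequence-specific binding.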

Going from AACCTACC to CTAGGGTA, the “PBM E-score” value rises from -0.193 to -0.161.

Going from CAGTGAGA to AGTAATTC, the “PBM E-score” value rises from 0.0132 to 0.169.

First: CGTAATTC
Second: CGTAATTA
The “PBM E-score” value of the first is lower: 0.435 for the first, 0.439 for the second.

Going from CATAATTC to GGTAATTA, the “PBM E-score” value rises from 0.238 to 0.239.

Going from AGTAATTA to GGAAAACC, the “PBM E-score” value falls from 0.263 to -0.128.

Going from CATTAGCC to AGTGACAT, the “PBM E-score” value rises from -0.188 to 0.361.

Going from AATGACAG to AATGACAT, the “PBM E-score” value rises from 0.0139 to 0.4.

First: AGTGACAA
Second: AGTGACAC
The “PBM E-score” value of the first is lower: 0.0709 for the first, 0.191 for the second.

Compared with AATGACAC, ACTGCCTG is lower in “PBM E-score” value: 0.258 for the first, -0.0718 for the second.

Going from AGAAGCAT to CTGGGTTC, the “PBM E-score” value falls from -0.0822 to -0.145.

Going from ACCACAGC to AATGGCGT, the “PBM E-score” value rises from -0.195 to 0.387.

Compared with AATGGCGC, AATGGCGG is lower in “PBM E-score” value: -0.0228 for the first, -0.3 for the second.

First: CACTCCTC
Second: ACTCAGCT
The “PBM E-score” value of the first is higher: -0.168 for the first, -0.174 for the second.

First: CGCGTACA
Second: AACGTACA
The “PBM E-score” value of the first is lower: 0.209 for the first, 0.303 for the second.

First: CACGTACG
Second: CCCGTACA
The “PBM E-score” value of the first is higher: 0.406 for the first, -0.273 for the second.

Going from CGCGTACG to CAAGTACG, the “PBM E-score” value falls from 0.401 to 0.135.

Compared with CACGTACC, AACGTACC is lower in “PBM E-score” value: 0.407 for the first, 0.223 for the second.

Going from CACGTACA to AGCGTACG, the “PBM E-score” value falls from 0.389 to 0.214.

Going from CTCGTACC to CCCGTACG, the “PBM E-score” value falls from 0.123 to 0.0984.

Going from ACTTATTA to GAGCCCTC, the “PBM E-score” value falls from 0.157 to -0.351.

Going from ACCTTTCC to AGGGCGAT, the “PBM E-score” value rises from -0.271 to -0.0344.

Compared with ACTAGGGC, GCACTTAA is higher in “PBM E-score” value: -0.211 for the first, 0.109 for the second.

First: AAACCTGC
Second: AGCTTCCT
The “PBM E-score” value of the first is lower: -0.203 for the first, 0.0027 for the second.

First: GTCGTACA
Second: GACGTACA
The “PBM E-score” value of the first is lower: 0.0687 for the first, 0.446 for the second.

Compared with ACCGTACA, GCCGTACA is lower in “PBM E-score” value: 0.0593 for the first, -0.148 for the second.

Going from GGCGTACC to GACGTACC, the “PBM E-score” value rises from -0.0685 to 0.433.

First: GCCGTACC
Second: TCCGTACA
The “PBM E-score” value of the first is lower: -0.175 for the first, 0.0313 for the second.

Compared with TACGTACA, ATTCAAGA is lower in “PBM E-score” value: 0.477 for the first, 0.0257 for the second.

Compared with ACTCTCAA, CGTGTGGA is higher in “PBM E-score” value: -0.00162 for the first, 0.00704 for the second.

First: AAATCTCG
Second: GACACTTA
The “PBM E-score” value of the first is higher: 0.014 for the first, -0.00276 for the second.

Going from CAATTACA to AAATTACG, the “PBM E-score” value rises from 0.167 to 0.439.

First: ATATTACG
Second: ATATTACC
The “PBM E-score” value of the first is higher: 0.465 for the first, 0.251 for the second.

First: AAATTACC
Second: CAATTACC
The “PBM E-score” value of the first is lower: 0.0333 for the first, 0.156 for the second.

Compared with CAATTACG, ATATTACA is lower in “PBM E-score” value: 0.455 for the first, 0.175 for the second.

Going from AAATTACT to AAGGTCGA, the “PBM E-score” value falls from 0.196 to -0.0566.

Going from ACCAAGCT to GACACCAC, the “PBM E-score” value falls from 0.0443 to -0.0851.

Compared with CACTATCG, GAATCATC is higher in “PBM E-score” value: -0.0728 for the first, 0.0732 for the second.

First: ACGTTACA
Second: GCGTTGTA
The “PBM E-score” value of the first is higher: 0.359 for the first, 0.057 for the second.

Compared with ACGTTGTG, CCGTTATA is lower in “PBM E-score” value: 0.311 for the first, 0.0635 for the second.

Compared with ACGTTATC, ACGTTGTA is lower in “PBM E-score” value: 0.413 for the first, 0.394 for the second.

Compared with ACGTTACG, ACGTTAGC is lower in “PBM E-score” value: 0.428 for the first, 0.352 for the second.

Going from ACGTTACC to GCGTTATA, the “PBM E-score” value falls from 0.297 to 0.194.

Going from CCGTTATC to ACGTTATA, the “PBM E-score” value rises from -0.00855 to 0.426.

Compared with CGCGCTGC, CGCCCGGA is lower in “PBM E-score” value: -0.147 for the first, -0.211 for the second.

Going from TACTGAAA to AGAGACGA, the “PBM E-score” value falls from 0.219 to 0.0256.

Compared with CCGGCTCA, AAGAGAAC is higher in “PBM E-score” value: -0.162 for the first, 0.0447 for the second.

First: GTGTGAGA
Second: ACGTTATG
The “PBM E-score” value of the first is lower: 0.0436 for the first, 0.419 for the second.

Compared with ACGTTAGG, ACGTTAAG is higher in “PBM E-score” value: 0.244 for the first, 0.325 for the second.

Going from GGGACGCA to AGGACGCA, the “PBM E-score” value falls from 0.0981 to -0.117.

Going from GCGACGCA to ACGACGCG, the “PBM E-score” value rises from 0.128 to 0.148.

First: ATGACGCA
Second: CGGACGCA
The “PBM E-score” value of the first is higher: 0.492 for the first, -0.121 for the second.

Going from CTGACGCC to AAGACGCG, the “PBM E-score” value falls from 0.159 to -0.115.

First: GTGACGCA
Second: CTGACGCA
The “PBM E-score” value of the first is higher: 0.457 for the first, 0.403 for the second.

Compared with ACGACGCA, ATGACGCG is higher in “PBM E-score” value: 0.334 for the first, 0.476 for the second.

Going from GGACCTCA to ACCTGCGC, the “PBM E-score” value falls from -0.0759 to -0.192.

From the supplement of paper PMC3334620
